# According to PubChem BioAssay (EPA / NIEHS):
# Results filed as inconclusive are left out. Active and inactive are the calls of the source. The calls were made as follows: active = hit-call score of the fitted dose curve at least 0.9, where 1 is the maximum; inconclusive = response in the unintended direction; inactive = score below 0.9.
# Biological target: PGR (gene 5241) (UniProt P06401)
# Assay: TOX21_PR_BLA_Followup_Agonist_ratio: Tox21 HEK293 Progesterone Receptor (PR) Agonism Beta-lactamase Follow-Up Assay, Ratio (AID 2283933)
# How it was run: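 PR-UAS-bla HEK293T cells (GAL4-UAS beta-lactamase reporter) in medium with 2% charcoal-stripped FBS received compounds after 6 hr at 37C, then incubated 16 hr. LiveBLAzer FRET substrate added, 2 hr room temperature; cleaved/uncleaved (ch2/ch1) ratio fitted upward versus DMSO.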
# Sequence of PGR (gene 5241) (P06401 whole entry, looked up): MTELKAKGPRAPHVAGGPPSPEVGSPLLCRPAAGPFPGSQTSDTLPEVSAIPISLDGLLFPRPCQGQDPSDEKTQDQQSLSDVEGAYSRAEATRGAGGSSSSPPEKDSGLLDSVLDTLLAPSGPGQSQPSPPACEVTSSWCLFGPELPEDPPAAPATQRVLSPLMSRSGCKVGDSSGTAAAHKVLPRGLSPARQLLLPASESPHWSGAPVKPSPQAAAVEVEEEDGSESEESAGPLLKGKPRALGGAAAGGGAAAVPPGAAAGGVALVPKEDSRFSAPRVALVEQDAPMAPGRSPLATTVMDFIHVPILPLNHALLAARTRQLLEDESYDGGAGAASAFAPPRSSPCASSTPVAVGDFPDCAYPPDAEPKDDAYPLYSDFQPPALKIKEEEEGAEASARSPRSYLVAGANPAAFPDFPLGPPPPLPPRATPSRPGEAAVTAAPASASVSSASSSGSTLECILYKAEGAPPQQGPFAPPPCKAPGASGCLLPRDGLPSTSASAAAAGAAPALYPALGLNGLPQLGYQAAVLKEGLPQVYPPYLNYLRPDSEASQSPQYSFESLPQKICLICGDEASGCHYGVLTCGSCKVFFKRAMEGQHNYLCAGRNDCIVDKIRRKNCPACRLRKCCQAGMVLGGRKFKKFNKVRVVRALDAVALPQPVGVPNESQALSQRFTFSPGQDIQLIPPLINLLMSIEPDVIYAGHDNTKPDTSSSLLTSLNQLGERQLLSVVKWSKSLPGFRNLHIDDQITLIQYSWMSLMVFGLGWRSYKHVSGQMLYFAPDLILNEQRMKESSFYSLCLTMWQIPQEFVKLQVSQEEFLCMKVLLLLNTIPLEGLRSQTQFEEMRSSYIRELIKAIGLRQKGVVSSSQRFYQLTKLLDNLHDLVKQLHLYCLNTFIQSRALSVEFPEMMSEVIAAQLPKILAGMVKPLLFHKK
SMILES,outcome,AC50
CCN(CC)CC(=O)OCC(=O)[C@@]1(O)CC[C@H]2[C@@H]3CCC4=CC(=O)CC[C@]4(C)[C@H]3[C@@H](O)C[C@@]21C,inactive,–
C[C@@H]1CC(=O)NN=C1c1ccc(NN=C(C#N)C#N)cc1,inactive,–
CC(=O)O[C@H]1CC[C@@]2(C)C(=CC[C@@H]3[C@@H]2CC[C@]2(C)C(C(C)=O)=CC[C@@H]32)C1,inactive,–
C[C@@H]1C[C@H]2[C@@H]3CCC4=CC(=O)C=C[C@]4(C)[C@@]3(F)[C@@H](O)C[C@]2(C)[C@@]1(O)C(=O)COC(=O)c1ccncc1,–,26.1 µM (active)
CCC(=O)Oc1ccc2c(c1)CC[C@@H]1[C@@H]2CC[C@@]2(C)[C@H]1C[C@@H](OC(=O)CC)[C@@H]2OC(=O)CC,inactive,–
CC(=O)O[C@@H]1CC2C3CCc4cc(OC(=O)c5ccccc5)ccc4C3CCC2(C)[C@H]1OC(C)=O (stereo partly drawn),inactive,–
COC(=O)C1=C(C)NC(C)=C(C(=O)OC(C)C)C1c1cccc2nonc12 (stereo not drawn),inactive,–
CC(=O)OCC(=O)[C@H]1CC[C@H]2[C@@H]3CCC4=CC(=O)CC[C@]4(C)[C@H]3CC[C@]12C,–,0.844 µM (active)
CCC(=O)O[C@]1(C(=O)COC)[C@@H](C)C[C@H]2[C@@H]3CCC4=CC(=O)C=C[C@]4(C)C3(F)[C@@H](O)C[C@@]21C (stereo partly drawn),–,0.468 µM (active)
COC(=O)[C@@H]1CC2=CC(=O)CC[C@]2(C)[C@@]23O[C@@H]2C[C@@]2(C)[C@@H](CC[C@@]24CCC(=O)O4)[C@H]13,inactive,–
C/C=C(/C(=C/C)c1ccc(OC(C)=O)cc1)c1ccc(OC(C)=O)cc1,inactive,–
CC(=O)OCC(=O)[C@@]1(O)CC[C@H]2[C@@H]3CCC4=CC(=O)CC[C@]4(C)[C@H]3C(=O)C[C@@]21C,inactive,–
C[C@]12CCC(=O)C=C1CC[C@@H]1[C@@H]2[C@@H](O)C[C@@]2(C)[C@H]1CC[C@]2(O)C(=O)CO,inactive,–
CC(C)(C)C(O)/C=C/c1ccc2c(c1)OCO2 (stereo not drawn),inactive,–
CCCC(=O)OCOC(=O)C1=C(C)NC(C)=C(C(=O)OC)C1c1cccc(Cl)c1Cl (stereo not drawn),inactive,–

# Biological target: PGR (gene 5241) (UniProt P06401)
# Assay: TOX21_PR_BLA_Followup_Antagonist_ratio: Tox21 HEK293 Progesterone Receptor (PR) Antagonism Beta-lactamase Follow-Up Assay, Ratio (AID 2283934)
# How it was run: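 PR-UAS-bla HEK293T cells in medium with 2% charcoal-stripped FBS were treated with compounds plus 1 nM (final) promegestone (R5020) for 16 hr at 37C. LiveBLAzer B/G FRET substrate was then added for 2 h at room temperature; signal is cleaved/uncleaved substrate ratio versus DMSO.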
SMILES,outcome,AC50
CCN(CC)CC(=O)OCC(=O)[C@@]1(O)CC[C@H]2[C@@H]3CCC4=CC(=O)CC[C@]4(C)[C@H]3[C@@H](O)C[C@@]21C,inactive,–
C[C@@H]1CC(=O)NN=C1c1ccc(NN=C(C#N)C#N)cc1,–,17.3 µM (active)
CC(=O)O[C@H]1CC[C@@]2(C)C(=CC[C@@H]3[C@@H]2CC[C@]2(C)C(C(C)=O)=CC[C@@H]32)C1,–,10 µM (active)
C[C@@H]1C[C@H]2[C@@H]3C[C@H](F)C4=CC(=O)C=C[C@]4(C)[C@@]3(F)[C@@H](O)C[C@]2(C)[C@@]1(O)C(=O)CO,inactive,–
C[C@@H]1C[C@H]2[C@@H]3CCC4=CC(=O)C=C[C@]4(C)[C@@]3(F)[C@@H](O)C[C@]2(C)[C@@]1(O)C(=O)COC(=O)c1ccncc1,inactive,–
CCC(=O)Oc1ccc2c(c1)CC[C@@H]1[C@@H]2CC[C@@]2(C)[C@H]1C[C@@H](OC(=O)CC)[C@@H]2OC(=O)CC,–,2.81 µM (active)
CC(=O)O[C@@H]1CC2C3CCc4cc(OC(=O)c5ccccc5)ccc4C3CCC2(C)[C@H]1OC(C)=O (stereo partly drawn),–,5.65 µM (active)
COC(=O)C1=C(C)NC(C)=C(C(=O)OC(C)C)C1c1cccc2nonc12 (stereo not drawn),–,19.4 µM (active)
CC(=O)OCC(=O)[C@@]1(O)[C@H](C)C[C@H]2[C@@H]3CCC4=CC(=O)C=C[C@]4(C)[C@@]3(F)[C@@H](O)C[C@@]21C,inactive,–
CC(=O)OCC(=O)[C@H]1CC[C@H]2[C@@H]3CCC4=CC(=O)CC[C@]4(C)[C@H]3CC[C@]12C,inactive,–
CCC(=O)O[C@]1(C(=O)COC)[C@@H](C)C[C@H]2[C@@H]3CCC4=CC(=O)C=C[C@]4(C)C3(F)[C@@H](O)C[C@@]21C (stereo partly drawn),inactive,–
C/C=C(/C(=C/C)c1ccc(OC(C)=O)cc1)c1ccc(OC(C)=O)cc1,–,9.64 µM (active)
C/C=C1/C(=O)C[C@H]2[C@@H]3CCC4=CC(=O)CC[C@]4(C)[C@H]3CC[C@]12C,inactive,–
CC(=O)OCC(=O)[C@@]1(O)CC[C@H]2[C@@H]3CCC4=CC(=O)CC[C@]4(C)[C@H]3C(=O)C[C@@]21C,inactive,–
C[C@]12CCC(=O)C=C1CC[C@H]1[C@@H]3CC[C@](O)(C(=O)CO)[C@@]3(C)C[C@H](O)[C@@]12F,inactive,–
C[C@]12CCC(=O)C=C1CC[C@@H]1[C@@H]2[C@@H](O)C[C@@]2(C)[C@H]1CC[C@]2(O)C(=O)CO,inactive,–
CC(C)(C)C(O)/C=C/c1ccc2c(c1)OCO2 (stereo not drawn),inactive,–
CCCC(=O)OCOC(=O)C1=C(C)NC(C)=C(C(=O)OC)C1c1cccc(Cl)c1Cl (stereo not drawn),inactive,–
